According to the supplement of paper PMC12067093, “Discovery and optimisation of a covalent ligand for TRIM25 and its application to targeted protein ubiquitination” (Chemical Science, 2025):
Targets with the largest changes are over-represented here; the source holds about 21,000 in all.

Compound: CC1Cc2ccccc2N1C(=O)C1CCCN(C1)C(=O)CCl (mixture of isomers) [TRIM25 ligand 11 (diastereomer mixture)]
Assay: probe-labelled cysteine peptide fold change vs DMSO (competition) (log2 fold change); higher = less target engagement (more negative = stronger competition)
Settings: THP-1, incubation time: 4 h
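Also: competitive chemoproteomic profiling in live THP-1 cells with an iodoacetamide desthiobiotin (IA-DTB) probe, comparing probe-labelled peptide intensities in compound-treated cells against DMSO-treated controls.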

UniProt P43897, sequence (P43897 whole entry, looked up): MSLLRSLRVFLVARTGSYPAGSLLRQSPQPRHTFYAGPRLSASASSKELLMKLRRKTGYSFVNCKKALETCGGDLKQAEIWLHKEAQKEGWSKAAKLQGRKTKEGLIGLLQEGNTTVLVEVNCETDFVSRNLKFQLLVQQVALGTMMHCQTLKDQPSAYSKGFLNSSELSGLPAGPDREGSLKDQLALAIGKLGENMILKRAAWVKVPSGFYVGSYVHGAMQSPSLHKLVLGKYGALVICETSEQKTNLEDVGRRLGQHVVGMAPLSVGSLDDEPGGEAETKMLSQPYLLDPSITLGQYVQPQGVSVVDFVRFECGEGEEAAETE
UniProt Q6ZS81, sequence (Q6ZS81 whole entry, looked up): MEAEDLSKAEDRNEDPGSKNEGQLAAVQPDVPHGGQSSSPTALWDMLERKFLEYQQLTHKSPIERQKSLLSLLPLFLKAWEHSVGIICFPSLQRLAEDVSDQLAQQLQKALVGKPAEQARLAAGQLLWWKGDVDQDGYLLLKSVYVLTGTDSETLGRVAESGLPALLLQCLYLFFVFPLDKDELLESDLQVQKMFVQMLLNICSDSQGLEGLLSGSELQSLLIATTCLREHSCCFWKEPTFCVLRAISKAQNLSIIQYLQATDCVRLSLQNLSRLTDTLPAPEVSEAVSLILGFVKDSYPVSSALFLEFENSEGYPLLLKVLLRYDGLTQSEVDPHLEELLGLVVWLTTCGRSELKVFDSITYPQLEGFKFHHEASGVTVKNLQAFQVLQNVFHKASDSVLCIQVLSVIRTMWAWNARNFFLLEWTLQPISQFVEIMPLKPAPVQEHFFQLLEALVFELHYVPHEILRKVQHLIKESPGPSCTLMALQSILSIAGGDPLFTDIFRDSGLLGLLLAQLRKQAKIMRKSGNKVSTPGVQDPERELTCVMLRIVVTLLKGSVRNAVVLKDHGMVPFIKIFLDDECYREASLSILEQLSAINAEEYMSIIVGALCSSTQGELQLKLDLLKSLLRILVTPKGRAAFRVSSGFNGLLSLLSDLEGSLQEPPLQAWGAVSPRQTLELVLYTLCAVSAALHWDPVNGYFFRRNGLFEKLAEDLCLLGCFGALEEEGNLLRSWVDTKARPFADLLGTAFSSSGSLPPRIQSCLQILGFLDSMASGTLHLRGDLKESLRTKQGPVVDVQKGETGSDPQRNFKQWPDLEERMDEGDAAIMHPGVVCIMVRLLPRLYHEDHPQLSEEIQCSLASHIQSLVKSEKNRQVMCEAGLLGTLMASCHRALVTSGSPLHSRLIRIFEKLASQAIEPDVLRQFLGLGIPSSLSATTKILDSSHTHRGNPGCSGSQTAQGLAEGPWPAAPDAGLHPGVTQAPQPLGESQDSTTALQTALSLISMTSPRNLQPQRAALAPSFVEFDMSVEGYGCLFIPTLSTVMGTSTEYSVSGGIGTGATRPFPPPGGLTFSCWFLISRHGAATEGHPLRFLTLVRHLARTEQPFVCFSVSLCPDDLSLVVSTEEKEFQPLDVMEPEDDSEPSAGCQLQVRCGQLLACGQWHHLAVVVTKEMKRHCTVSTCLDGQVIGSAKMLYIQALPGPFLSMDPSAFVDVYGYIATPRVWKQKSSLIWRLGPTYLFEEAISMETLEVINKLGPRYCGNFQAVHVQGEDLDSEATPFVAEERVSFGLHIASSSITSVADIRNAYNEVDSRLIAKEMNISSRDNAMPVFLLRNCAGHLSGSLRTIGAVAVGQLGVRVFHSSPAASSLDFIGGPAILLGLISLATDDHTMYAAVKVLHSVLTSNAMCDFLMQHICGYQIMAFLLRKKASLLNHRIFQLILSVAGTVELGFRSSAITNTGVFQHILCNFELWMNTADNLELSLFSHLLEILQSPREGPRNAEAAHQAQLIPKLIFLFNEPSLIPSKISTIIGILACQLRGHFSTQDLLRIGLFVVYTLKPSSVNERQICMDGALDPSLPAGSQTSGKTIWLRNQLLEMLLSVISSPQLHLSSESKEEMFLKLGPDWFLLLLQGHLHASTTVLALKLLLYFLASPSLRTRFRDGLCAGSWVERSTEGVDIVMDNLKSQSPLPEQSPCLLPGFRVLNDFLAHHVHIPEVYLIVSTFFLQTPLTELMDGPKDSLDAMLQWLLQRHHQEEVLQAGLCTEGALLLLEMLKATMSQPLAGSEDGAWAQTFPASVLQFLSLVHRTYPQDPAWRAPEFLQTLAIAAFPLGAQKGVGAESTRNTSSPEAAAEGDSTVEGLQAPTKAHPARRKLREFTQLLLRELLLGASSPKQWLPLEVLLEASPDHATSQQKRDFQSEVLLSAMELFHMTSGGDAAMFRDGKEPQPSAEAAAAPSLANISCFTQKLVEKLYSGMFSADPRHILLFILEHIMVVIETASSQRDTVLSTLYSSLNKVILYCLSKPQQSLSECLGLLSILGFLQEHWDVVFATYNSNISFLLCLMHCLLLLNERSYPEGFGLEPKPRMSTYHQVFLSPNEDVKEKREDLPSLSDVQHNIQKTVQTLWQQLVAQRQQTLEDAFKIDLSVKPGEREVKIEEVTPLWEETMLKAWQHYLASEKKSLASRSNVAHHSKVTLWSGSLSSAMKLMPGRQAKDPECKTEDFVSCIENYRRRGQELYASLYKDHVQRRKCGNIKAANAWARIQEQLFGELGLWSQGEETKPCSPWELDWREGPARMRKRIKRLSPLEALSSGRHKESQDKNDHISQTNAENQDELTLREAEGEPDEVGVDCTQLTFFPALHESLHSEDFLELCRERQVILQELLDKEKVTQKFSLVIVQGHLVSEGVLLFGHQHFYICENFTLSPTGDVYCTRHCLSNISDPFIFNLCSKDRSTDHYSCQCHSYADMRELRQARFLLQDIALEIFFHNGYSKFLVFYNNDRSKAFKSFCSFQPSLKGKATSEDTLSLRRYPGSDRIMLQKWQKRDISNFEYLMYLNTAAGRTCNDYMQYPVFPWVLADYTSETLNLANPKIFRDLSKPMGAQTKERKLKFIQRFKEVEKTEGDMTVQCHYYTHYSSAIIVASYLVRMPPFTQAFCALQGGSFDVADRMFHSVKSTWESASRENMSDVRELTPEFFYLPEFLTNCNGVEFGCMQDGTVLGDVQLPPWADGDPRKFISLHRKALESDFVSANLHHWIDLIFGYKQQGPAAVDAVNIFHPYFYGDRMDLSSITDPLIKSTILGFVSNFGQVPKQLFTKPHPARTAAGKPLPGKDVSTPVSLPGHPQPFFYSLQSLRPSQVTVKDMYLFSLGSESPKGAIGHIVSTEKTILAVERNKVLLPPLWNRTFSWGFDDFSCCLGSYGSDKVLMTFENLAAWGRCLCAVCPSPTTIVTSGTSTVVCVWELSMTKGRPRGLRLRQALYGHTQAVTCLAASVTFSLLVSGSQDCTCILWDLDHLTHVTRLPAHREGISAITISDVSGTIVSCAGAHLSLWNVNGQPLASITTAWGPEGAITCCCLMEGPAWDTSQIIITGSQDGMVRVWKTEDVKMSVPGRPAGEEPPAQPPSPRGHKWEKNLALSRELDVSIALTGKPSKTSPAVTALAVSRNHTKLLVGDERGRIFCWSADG
UniProt Q8N806, sequence (Q8N806 whole entry, looked up): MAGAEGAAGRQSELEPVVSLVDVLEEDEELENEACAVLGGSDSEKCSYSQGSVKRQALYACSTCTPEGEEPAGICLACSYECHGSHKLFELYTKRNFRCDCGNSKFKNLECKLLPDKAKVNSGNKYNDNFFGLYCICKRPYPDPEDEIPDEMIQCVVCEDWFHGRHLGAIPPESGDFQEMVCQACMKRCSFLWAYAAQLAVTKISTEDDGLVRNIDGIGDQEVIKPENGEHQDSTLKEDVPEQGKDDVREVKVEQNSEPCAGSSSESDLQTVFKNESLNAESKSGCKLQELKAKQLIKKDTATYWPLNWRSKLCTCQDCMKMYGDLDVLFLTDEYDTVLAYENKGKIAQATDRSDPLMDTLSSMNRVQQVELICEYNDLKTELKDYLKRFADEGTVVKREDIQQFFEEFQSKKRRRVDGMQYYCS
UniProt Q96CW5, sequence (Q96CW5 whole entry, looked up): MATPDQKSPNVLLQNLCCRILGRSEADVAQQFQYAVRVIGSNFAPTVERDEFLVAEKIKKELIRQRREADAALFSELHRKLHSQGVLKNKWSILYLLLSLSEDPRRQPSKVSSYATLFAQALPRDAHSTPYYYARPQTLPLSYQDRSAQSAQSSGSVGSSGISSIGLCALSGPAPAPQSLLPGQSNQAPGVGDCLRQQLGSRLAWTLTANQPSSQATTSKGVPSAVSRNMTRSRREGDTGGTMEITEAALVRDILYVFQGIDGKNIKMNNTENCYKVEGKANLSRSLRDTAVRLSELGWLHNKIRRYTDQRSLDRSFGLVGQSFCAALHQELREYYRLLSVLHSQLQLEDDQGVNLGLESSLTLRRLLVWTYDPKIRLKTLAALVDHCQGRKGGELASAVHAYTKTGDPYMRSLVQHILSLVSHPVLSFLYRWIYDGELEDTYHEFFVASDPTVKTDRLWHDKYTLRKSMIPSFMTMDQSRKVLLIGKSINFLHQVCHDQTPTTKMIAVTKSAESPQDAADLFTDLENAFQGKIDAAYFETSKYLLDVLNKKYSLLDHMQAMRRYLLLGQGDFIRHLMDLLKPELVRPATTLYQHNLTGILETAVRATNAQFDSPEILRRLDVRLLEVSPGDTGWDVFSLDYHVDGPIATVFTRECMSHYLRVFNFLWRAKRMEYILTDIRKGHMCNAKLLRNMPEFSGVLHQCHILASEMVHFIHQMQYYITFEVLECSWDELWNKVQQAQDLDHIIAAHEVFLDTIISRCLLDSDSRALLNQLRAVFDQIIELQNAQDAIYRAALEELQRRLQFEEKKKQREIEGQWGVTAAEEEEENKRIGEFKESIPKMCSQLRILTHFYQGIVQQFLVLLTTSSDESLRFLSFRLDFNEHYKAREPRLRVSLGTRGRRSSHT

Row | Target | probe-labelled cysteine peptide fold change (10 µM) | probe-labelled cysteine peptide fold change (50 µM)
1 | UBR5_O95071_1942_SHNDEHSDVLPVLDVCSLK (UniProt O95071) | -0.586 | -0.263
2 | VCP_P55072_105_LGDVISIQPCPDVK (UniProt P55072) | -0.0602 | -0.113
3 | TSFM_P43897_149_FQLLVQQVALGTMMHCQTLK (UniProt P43897) | -0.117 | -0.0693
4 | VPS29_Q9UBQ0_36+41_IQHILCTGNLCTK (UniProt Q9UBQ0) | 0.0402 | -0.0827
5 | UAP1L1_Q3KQV9_271+278_LADPVFIGFCVLQGADCGAK (UniProt Q3KQV9) | 0.0951 | 0.0877
6 | WDR26_Q9H7D7_238_CELTPLK (UniProt Q9H7D7) | -0.0356 | -0.0732
7 | WDFY4_Q6ZS81_1763_HHQEEVLQAGLCTEGALLLLEMLK (UniProt Q6ZS81) | 0.571 | 0.181
8 | UBR7_Q8N806_99+101_CDCGNSK (UniProt Q8N806) | -0.0898 | -0.168
9 | TUBGCP3_Q96CW5_388_TLAALVDHCQGRK (UniProt Q96CW5) | -0.158 | -0.0586
10 | UBR2_Q8IWV8_1360_ILSDEDKPLFGPLPCR (UniProt Q8IWV8) | -0.139 | -0.289
11 | VPS39_Q96JC1_681_LICDFPFDGLLEER (UniProt Q96JC1) | 0.145 | 0.086
12 | URB1_O60287_315_ELVHNFLMDLCCSLK (UniProt O60287) | -0.0229 | -0.0236
13 | URB2_Q14146_1380_LHNVLFSILQCHPK (UniProt Q14146) | 0.199 | 0.859
14 | USP20_Q9Y2K6_8_DLCPHLDSIGEVTKEDLLLK (UniProt Q9Y2K6) | -0.12 | -0.352
